Assay outcomes (PubChem BioAssay)
Shown are actives, neighbours in structure and some others; about 5.2% of the full set was active somewhere.
NR3A LBD binder: modulators (binders) of human NR3A ligand-binding domain. NR3A LBD differential scanning fluorimetry, Tm shift; 0% = protein alone, 100% = glycine-bound protein. Tm shift relative to glycine control, % at 25 µM. 340,000 tested, 2.5% active;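 active means melting temperature shift of at least 10% of the positive control shift, at one fixed dose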
esBAF inh: SWI/SNF esBAF complex inhibition; mouse ES cells, Bmi1-luciferase knock-in reporter, 24 h; 100% = twice the neutral-well signal; 350,000 tested, 2% active; AID 602393; reporter increase, % at 12.5 µM; in the data active means activation above about 40%;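 further: 0% = median of the plate's neutral control wells and 100% = double that signal; a rise in the Bmi1 reporter signal indicates esBAF inhibition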
SMARCA2 activ: SMARCA2 function activation, primary screen. activation, % at 9.1 µM. AID 652017. 370,000 tested, 1% active. MG213 cells, MMTV-luciferase reporter, dexamethasone, overnight; in the data active means activation above about 7.8%;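 further: 0% = vehicle wells and 100% = reference activator wells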
SKN-1 inh: inhibitors of C. elegans SKN-1; C. elegans VP596 Pgst-4::GFP/RFP ratio, acrylamide-induced, 24 h; inhibition, % at 21.8 µM; 360,000 tested, 0.49% active; AID 624304;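 active means interference check ratio from 0.5 to 1.5 plus GFP to RFP signal ratio inhibition reaching or exceeding a fixed threshold, cut at about 30% in these data, passing the limit was not always enough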
Vif imaging: blocks HIV Vif function; inhibition, % at 7.49 µM; 340,000 tested, 0.35% active; HEK293T cells, Vif self-association by quenched fluorescence, imaging, 24 h; AID 602346; in the data active means inhibition above about 50%, passing the limit was not always enough
NadD inh: NadD (S. aureus) enzyme inhibition; 360,000 tested, 0.78% active; AID 602399; purified NadD enzyme, colorimetric absorbance read-out; inhibition, % at 20 µM; in the data active means inhibition above about 26%
* marks the source's active call; other numbers are inactive results; / = no result given.

SMILES	NR3A LBD binder	esBAF inh	SMARCA2 activ	SKN-1 inh	Vif imaging	NadD inh
FC(F)(F)c1cc(-c2ccccc2)nc(NCC2CCCO2)n1 (stereo not given)	5	/	1	17	-16	-4
COc1cccc(S(=O)(=O)N[C@H]2CC[C@@H](CC(=O)NCc3ccccc3)O[C@@H]2CO)c1	/	3	/	/	/	/
CCOc1cccc(C(=O)Nc2ccc3ccccc3c2)c1	30*	-30	0	-9	1	-7
Cc1cc(C(=O)Nc2c(F)c(F)c(F)c(F)c2F)n(-c2ccccc2)n1	-1	/	0	1	73*	-2
C[C@@H]1CCCCO[C@H](CN(C)C(=O)Nc2ccc(F)cc2)[C@H](C)CN([C@H](C)CO)C(=O)c2cc(NS(=O)(=O)c3cn(C)cn3)ccc2O1	/	-3	/	/	/	/
Cc1cc(C)nc(NC(=NCCc2c[nH]c3ccccc23)NC(=O)Nc2ccccc2)n1	10*	-11	-2	-2	-5	19
CCOc1ccc2c(C)c(C(=O)O)oc2c1OCC	0	2	1	-15	55*	3
O=C(C[C@@H]1CC[C@@H]2[C@H](COC[C@H](O)CN2Cc2ccccc2F)O1)N1CCc2ccccc2C1	/	2	/	/	/	/
O=C(c1cc(-c2ccc(Cl)c(Cl)c2)on1)N1CCOCC1	-2	42*	1	-1	-3	-4
C/C=C/c1cnc2c(c1)C(=O)N([C@@H](C)CO)C[C@H](C)[C@H](CN(C)C(=O)Cc1ccccc1)O2	/	-4	/	/	/	/
CCCCN1C(=O)/C(=C/C=C2\Oc3ccccc3N2CC)SC1=S	-3	-4	-5	54	69*	7
CCCCC(=O)Nc1nc2ccc(C(=O)OC)cc2s1	1	/	7	14	-3	4
COc1ccc(NC(=O)c2ccc3c(c2)OCCO3)cc1OC	0	39	3	9	2	-5
Clc1ccc(Cn2nnc(-c3ccccc3)n2)cc1	6	47*	1	54*	3	-5
COc1cc(/C=N/NC(=O)Cc2csc(C)n2)ccc1OCC(C)C	-1	/	3	-1	-4	-6
CCCCn1c(N)c(N(CCOC)C(=O)c2cc(S(=O)(=O)N3CCCCC3)ccc2Cl)c(=O)[nH]c1=O	20*	-9	0	11	11	-3
CC=Cc1ccc2n(c1=O)C[C@H]1[C@H](CO)[C@@H](C(=O)N3CCc4ccccc4C3)N[C@@H]21 (mixture of isomers)	/	2	/	/	/	/
CC(C)CCn1cnc2c(cnn2-c2ccc(F)cc2)c1=O	0	46*	-4	3	-1	-5
Cc1cc(=O)n2nc(N3CCC(C(=O)NCC(C)c4ccccc4)CC3)sc2n1 (stereo not given)	10*	6	-2	0	4	-3
Cc1ccc(C)c(N2CCN(C(=O)CCc3nc(-c4ccc(F)cc4)no3)CC2)c1	2	-1	2	10	-7	2
Cc1ccc(O)c(-c2cc(-c3ccccc3C)[nH]n2)c1	4	/	1	10	2	-4
C[C@@H]1CN([C@@H](C)CO)S(=O)(=O)c2ccc(C#CC3CCCCC3)cc2O[C@H]1CN(C)C	/	1	/	/	/	/
O=C(Nc1ccccc1)c1ccc2nc(-c3ccco3)c(-c3ccco3)nc2c1	-19	-4	4	11	-8	23
CC(=O)c1ccc(NC(=O)CN2C(=O)/C(=C/C(C)=C/c3ccccc3)SC2=S)cc1	8	-3	0	10	1	31*
O=C(NC1CCCC1)c1cccc2c1C(=O)c1ccc(N3CCCCC3)cc1S2(=O)=O	-1	50*	-1	7	29	5
SMILES	NR3A LBD binder	esBAF inh	SMARCA2 activ	SKN-1 inh	Vif imaging	NadD inh
CCCCCCNC(=O)CC(c1ccccc1)c1cc(Br)ccc1O (stereo not given)	12*	-8	-5	-16	-10	-3
CC=Cc1ccc2n(c1=O)C[C@@H]1[C@@H](CO)[C@H](C(=O)NC3CCCC3)N(Cc3nccs3)[C@H]21 (mixture of isomers)	/	-3	/	/	/	/
O=C(COc1ccc(Br)cc1)Nc1ccc(C(=O)Nc2ccccc2C(=O)O)cc1	11*	0	-2	-8	4	10
CCCn1c(=O)c(C(=O)N/N=C/c2ccccc2F)c(O)c2ccccc21	1	/	-2	-2	3	-2
CCC(Oc1ccccc1)C(=O)Nc1ccc(S(=O)(=O)Nc2cnc3ccccc3n2)cc1 (stereo not given)	-7	1	-1	3	8	5
CC(C)c1c(C(=O)N/N=C/c2cccc3ccccc23)nnn1-c1nonc1N	32*	-4	3	-9	1	3
CC(C)OC(=O)c1ccc(NC(=O)Cn2c(-c3nonc3N)nc3ccccc32)cc1	19*	9	-2	0	7	2
CCOC(=O)c1sc(NC(=O)CSc2n[nH]c(-c3ccccc3)n2)c(C#N)c1C	27*	-10	-1	-6	-7	8
COC(=O)Cc1csc(Nc2ccccc2Cl)n1	-1	54*	3	9	-18	-3
CC(=O)C1=C(C)NC(SCC(=O)c2ccc(Cl)cc2)=C(C#N)C1c1ccco1 (stereo not given)	-4	0	0	-8	58*	10
Cc1cc(C)n2nc(SCC(=O)N3CCc4ccccc43)nc2n1	-3	/	2	10	-1	7
CCOC(=O)c1cnc(SC)nc1Oc1cccc(NC(=O)c2ccc(C)cc2)c1	17*	-7	1	4	12	2
COc1ccc(CN(C)C[C@@H]2OCCCC[C@@H](C)Oc3ccc(NC(=O)NC(C)C)cc3C(=O)N([C@H](C)CO)C[C@H]2C)cc1	/	-2	/	/	/	/
COc1cccc(C(=O)NCCn2ccc3ccccc32)c1	-12	71*	3	0	11	-4
CC(C)c1ccc(NC(=O)c2ccc(NC3=NC4CS(=O)(=O)CC4S3)cc2)cc1 (stereo not given)	16*	1	-1	18	3	21
COCC(=O)n1nc(-c2ccccc2)nc1NCc1ccccc1	1	21	-2	7	3	-4
N#Cc1ccc(-c2ccc3c(c2)[C@H]2[C@H](CCN2C(=O)CN2CCOCC2)[C@@H](CO)N3)cc1	/	-5	/	/	/	/
CCc1c(C)c(C#N)c2[nH]c3ccccc3n2c1=S	11*	/	-3	2	-10	20
O=C(C[C@H]1C=C[C@@H](NC(=O)c2ccccn2)[C@H](CO)O1)NCc1cccc(F)c1	/	5	/	/	/	/
N#CC12CCCCC1CC1CCCCC1(C#N)N2Cc1ccccn1 (stereo not given)	10*	4	3	-18	14	2
CCn1c(C)c(C(C)=O)c(NCc2ccccc2)nc1=S	14*	-8	-1	-5	8	2
O=C(Cc1ccccc1)Nc1ccc2oc(=O)ccc2c1	-1	0	3	-2	2	-3
C[C@H](CO)N1C[C@H](C)[C@H](CN(C)C(=O)C2CCCCC2)Oc2cc(C#CC3CC3)ccc2S1(=O)=O	/	-9	/	/	/	/
COc1ccc(-c2cc(C(F)(F)F)n3nc(C(=O)NCc4ccco4)cc3n2)cc1	2	/	-2	4	-1	5
COC(=O)C(Cc1ccc(OC(=O)c2ccc(C)cc2)cc1)N1Cc2ccccc2C1=O (stereo not given)	14*	/	/	-18	/	-8
O=[N+]([O-])c1ccc(Cl)c(S(=O)(=O)Nc2ccc(-c3ccc(N4CCCC4)nn3)cc2)c1	4	13	1	14	6	25
CC(=O)c1cnc(-c2ccccc2Cl)s1	0	21	2	-8	57*	3
O=C(NC12CC3CC(CC(C3)C1)C2)c1ccccc1	-1	-8	-1	3	10	-6
